# In PubChem BioAssay (NCATS):
# Inconclusive results are not listed. A call without a number means that no potency is given here. Values without a mark were called inactive. Activity calls are given as the source filed them. The call rests on the fitted dose curve; in most records, active means well fitted inhibition curve with a large enough effect; inconclusive means small, poorly fitted or top-dose-only effect; inactive means flat fitted curve, though single readings scatter.
# Biological target: Calcium and integrin-binding protein 1 (Homo sapiens) (UniProt Q99828)
# Test: Primary qHTS for Identification of Calcium Integrin Binding Protein 1 (CIB1) Competitor (AID 1508620);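 on activity change, negative = inhibition: GST tagged CIB1 binding a fluorescein labelled alphaIIb integrin peptide tracer; top concentration of the series differs between compounds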
# Procedure, shortened: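 CIB1-GST (1 uM final) and compound incubated 15 min at room temperature before adding FITC-alphaIIb peptide tracer (100 nM final). Competition for binding read by fluorescence polarization (ex 480, em 540) after another 15 min at room temperature.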
# Potency means the concentration at half of the fitted maximal effect.
# Sequence of Calcium and integrin-binding protein 1 (Homo sapiens) (Q99828 whole entry, looked up): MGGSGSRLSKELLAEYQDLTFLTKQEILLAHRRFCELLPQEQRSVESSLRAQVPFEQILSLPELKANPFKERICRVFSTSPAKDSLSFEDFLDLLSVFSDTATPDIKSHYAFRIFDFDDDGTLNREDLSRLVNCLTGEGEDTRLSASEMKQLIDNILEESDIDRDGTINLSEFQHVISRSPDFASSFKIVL
Structure (SMILES),Potency,"activity change, negative = inhibition"
CC(=O)OC1C(=O)C2C3OCC4=C3[C@@](C)(CC[C@@H]4O)CC[C@]2(C)[C@H]1C(C)C (stereo partly specified),inactive,–
Cn1ncc2cc(-c3cnc(N)c(Cl)c3N3CCC4(CCNC4=O)CC3)ccc21,inactive,–
C=C(C)C(=O)O[C@H]1[C@H]2C(=C)C(=O)O[C@@H]2/C=C(\CO)CC/C=C(/C=O)[C@@H]1O,inactive,–
C=C(C)C1CC(O)C(C)C12CC(O)C1(C)OC1C2O (stereo unspecified),inactive,–
CC(C)C[C@@H]1NC(=O)[C@@H]2C[C@@]34C[C@@H]5[C@@]6(C)CCCC(C)(C)C6CC[C@@]5(C)N(c5ccccc53)[C@H]4N2C1=O (stereo partly specified),inactive,–
CC(=O)OC1CCC2(C)C(CCC3(C)C2CC=C2C4C(C)C(C)CCC4(C)CCC23C)C1(C)C(=O)O (stereo unspecified),inactive,–
C/C(=C/CO)CCC1C(C)CCC2C(C)(C)CCCC12C (stereo unspecified),inactive,–
COc1ccc(C(=O)O[C@H]2C=COC=C3C=C4C(=O)N(C)C(=S)C(=O)N4[C@@H]32)cc1Oc1cc(C=O)ccc1O,22.4 µM (active),–
O=C1Nc2ccccc2-c2nc3ccccc3c(=O)n2-c2c(O)cccc21,inactive,–
C/C=C(/C)C(=O)OC1CC(C)(C)CC2C3=CCC4C5(C)CCC(O[C@@H]6O[C@H](C(=O)O)[C@@H](O)[C@H](O)[C@H]6O[C@@H]6O[C@H](CO)[C@H](O)[C@H](O[C@@H]7OC[C@H](O)[C@H](O)[C@H]7O[C@@H]7O[C@H](CO)[C@@H](O)[C@H](O)[C@H]7O)[C@H]6O)C(C)(C)C5CCC4(C)C3(C)C(O)C(O)C12CO (stereo partly specified),–,-2.71% [at 12.4 µM]
CC(=O)c1c(C)cc2cccc(O)c2c1O[C@@H]1O[C@H](CO)[C@@H](O)[C@H](O)[C@H]1O,inactive,–
